Most compounds without a hit are left out; they make up all but 3.5% or so of the library.
BoNT A protease: blocks Botulinum neurotoxin A light chain protease; inhibition, % at 10 µM; 0.17% of 360,000 active; multiplex microsphere protease substrate cleavage, flow cytometry; note: plate controls were buffer without enzyme for full effect and enzyme alone for no effect
Autofluor counter: flagged as autofluorescent in microsphere protease counterscreen. compound autofluorescence counterscreen, microsphere flow cytometry; active compounds read high. AID 624483. fluorescence intensity (test concentration not listed). 3.1% of 360,000 active; in the data active = fluorescence intensity above about 16000; inconclusive = no clear call, values can overlap the other calls
BoNT F protease: inhibitors of Botulinum neurotoxin F light chain protease; Multiplex microsphere protease cleavage assay, flow cytometry; inhibition, % at 10 µM; 0.22% of 360,000 active; AID 588497; in the data active = inhibition above about 35%, passing the limit was not always enough; inconclusive = no clear call, values can overlap the other calls; note: plate controls were buffer without enzyme for full effect and enzyme alone for no effect
Anthrax LF inh2: inhibitors of Bacillus anthracis lethal factor protease | P15917 | multiplex microsphere protease cleavage assay, LF | inhibition, % at 10 µM | 0.12% of 360,000 active | AID 588501; note: plate controls were buffer without enzyme for full effect and enzyme alone for no effect
* hit, by the source's call. Cut-off read from the data, not from the text of the source, unless noted: active = inhibition above about 30%; inconclusive = no clear call, values can overlap the other calls; inactive = below that.

Screening COc1cc(OC)nc(Oc2ccccc2C(=O)Oc2cccc(C)c2)n1 returned BoNT A protease -1.0, Autofluor counter 7524, BoNT F protease -15.3 and Anthrax LF inh2 -2.3.
CC(=O)Nc1ccc(OC(=O)N2CCCCC2)cc1 was read as BoNT A protease 0.2, Autofluor counter 22883*, BoNT F protease -0.8 and Anthrax LF inh2 -0.4.
Screening O=S(=O)(c1cccc2cccnc12)N1CCN(c2ccc(F)cc2)CC1 returned BoNT A protease -1.1, Autofluor counter 4803, BoNT F protease -3.9 and Anthrax LF inh2 -4.5.
For Clc1ccc(Oc2cnc3ccccc3n2)cc1 the results were BoNT A protease -2.2, Autofluor counter 24944*, BoNT F protease -3.8 and Anthrax LF inh2 -2.7.
Screening NS(=O)(=O)c1ccc(NC=C2C(=O)OC3(CCCCC3)OC2=O)cc1 returned BoNT A protease 0.7, Autofluor counter 16483*, BoNT F protease 1.3 and Anthrax LF inh2 0.0.
Cc1ccc(-c2noc(-c3ccccc3C(=O)N3CCOCC3)n2)cc1 was read as BoNT A protease -0.3, Autofluor counter 7303, BoNT F protease 4.1 and Anthrax LF inh2 -6.5.
Screening c1nc2sc3c(c2c2nnnn12)CCC3 returned BoNT A protease 0.1, Autofluor counter 23437*, BoNT F protease 0.3 and Anthrax LF inh2 -2.5.
For Cc1ccc(C(=O)NCCNc2ccc(Cl)cc2[N+](=O)[O-])o1 the results were BoNT A protease inconclusive, Autofluor counter 22948*, BoNT F protease -4.3 and Anthrax LF inh2 -2.9.
`Cc1ccc(CN2CCC(=O)N2)cc1` gave BoNT A protease -0.3, Autofluor counter 3206, BoNT F protease -0.8 and Anthrax LF inh2 -0.6.
COc1ccc(-c2nnc(SC)n2C)cc1 was read as BoNT A protease -2.1, Autofluor counter 12673, BoNT F protease -16.5 and Anthrax LF inh2 -5.0.
For COC(=O)c1ccc2c(=O)[nH]c(CN3c4ccccc4CC3C)nc2c1 (stereo not drawn) the results were BoNT A protease inconclusive, Autofluor counter 19519*, BoNT F protease -2.2 and Anthrax LF inh2 -6.7.
`CCN(CC)C(=O)COc1ccc(S(=O)(=O)N2CCOCC2)cc1` gave BoNT A protease 0.4, Autofluor counter 16440*, BoNT F protease 2.9 and Anthrax LF inh2 -0.4.
For COc1ccc(S(=O)(=O)N2CCC(C(=O)NC3(C)CCS(=O)(=O)C3)CC2)cc1OC (stereo not drawn) the results were BoNT A protease -3.5, Autofluor counter 4920, BoNT F protease -12.5 and Anthrax LF inh2 7.3.
CN(C(=S)NC(=O)C1(C)CC1(Cl)Cl)c1ccccc1 (stereo not drawn) was read as BoNT A protease -0.1, Autofluor counter 23191*, BoNT F protease -3.6 and Anthrax LF inh2 0.7.
Screening Cc1cc(N2CCN(S(=O)(=O)c3ccc(Br)cc3)CC2)n2ncnc2n1 returned BoNT A protease -0.8, Autofluor counter 3290, BoNT F protease 0.6 and Anthrax LF inh2 -7.7.
`CC(=O)Nc1ccc(S(=O)(=O)N2CCOCC2)cc1` gave BoNT A protease 2.2, Autofluor counter 21279*, BoNT F protease 3.8 and Anthrax LF inh2 -1.5.
For Cn1nc(-c2ccccc2)c(CO)c1Oc1ccc(F)cc1 the results were BoNT A protease 0.1, Autofluor counter 3561, BoNT F protease -3.9 and Anthrax LF inh2 0.1.
CCOc1ccccc1NC(=O)CN(c1cc(C)cc(C)c1)S(=O)(=O)c1c(C)noc1C was read as BoNT A protease -0.5, Autofluor counter 5010, BoNT F protease -2.0 and Anthrax LF inh2 -1.6.
Screening CCSc1nc2c(c(=O)[nH]c(=O)n2C)n1CC(O)COc1ccccc1C (stereo not drawn) returned BoNT A protease -0.8, Autofluor counter 20886*, BoNT F protease 0.6 and Anthrax LF inh2 -3.8.
Screening Oc1ccc2oc3c(c2c1/C=N/n1cnnc1)CCCC3 returned BoNT A protease inconclusive, Autofluor counter 21898*, BoNT F protease -11.0 and Anthrax LF inh2 -1.1.
For CC(=O)N1N=C(c2ccc3nccnc3c2)CC1c1ccccc1 (stereo not drawn) the results were BoNT A protease 1.1, Autofluor counter 20160*, BoNT F protease 2.2 and Anthrax LF inh2 -8.2.
For CC(C)N(Cc1ccccc1)C(=O)CN1C(=O)c2ccccc2C1=O the results were BoNT A protease -0.2, Autofluor counter 4105, BoNT F protease 7.4 and Anthrax LF inh2 -9.6.
`CCOC(=O)c1c(C)c(C(=O)NCc2ccc3c(c2)OCO3)c(C)n1C` gave BoNT A protease -2.1, Autofluor counter 16759*, BoNT F protease -7.9 and Anthrax LF inh2 -2.4.
`Cc1cccc(OCC(=O)NCCNC(=O)c2ccccn2)c1` gave BoNT A protease -1.7, Autofluor counter 4104, BoNT F protease -17.8 and Anthrax LF inh2 5.6.
Screening CC(C)NC(=O)NC(=O)CSc1ncc(C(F)(F)F)cc1Cl returned BoNT A protease -2.1, Autofluor counter 22963*, BoNT F protease -3.1 and Anthrax LF inh2 -0.2.
CC(=Nc1ccc2c(c1)CCC2)c1c(O)n(C2CCCCC2)c(=O)[nH]c1=O was read as BoNT A protease 0.9, Autofluor counter 15927, BoNT F protease 3.3 and Anthrax LF inh2 -3.8.
For Cc1cc(/C=C2/C(=O)N(C)C(=S)N2C)ccc1N1CCCC1 the results were BoNT A protease 36.0*, Autofluor counter 15497, BoNT F protease 30.5 and Anthrax LF inh2 21.9.
Screening Cn1c(SCc2cccc(F)c2)nnc1-c1ccccn1 returned BoNT A protease -0.5, Autofluor counter 16789*, BoNT F protease 1.3 and Anthrax LF inh2 -2.0.
`COc1ccc(Sc2nc(-c3ccccn3)ncc2OC)cc1` gave BoNT A protease -2.1, Autofluor counter 4049, BoNT F protease 2.1 and Anthrax LF inh2 2.3.
Screening COC(=O)CC1SC(=O)NC1=Nc1ccc(C)cc1 (stereo not drawn) returned BoNT A protease -0.3, Autofluor counter 8879, BoNT F protease -1.7 and Anthrax LF inh2 -2.2.
Screening COc1ccc(S(=O)(=O)N(C)c2ccc(C(=O)NCCC(C)C)cc2)cc1 returned BoNT A protease inconclusive, Autofluor counter 19593*, BoNT F protease 4.3 and Anthrax LF inh2 0.4.
`O=C(CN1CCOCC1)NNC(=O)c1ccc(Cl)cc1` gave BoNT A protease -0.3, Autofluor counter 4029, BoNT F protease -7.8 and Anthrax LF inh2 -2.8.
For CCc1c(C)c2cc(Cl)c(O)c(CN(C)C)c2oc1=O the results were BoNT A protease inconclusive, Autofluor counter 17210*, BoNT F protease -6.7 and Anthrax LF inh2 0.7.
For Cc1ccccc1NC(=O)c1cnc2ccccn2c1=O the results were BoNT A protease -0.5, Autofluor counter 11224, BoNT F protease -3.3 and Anthrax LF inh2 -3.4.
For O=C(CCCCCn1c(=S)[nH]c2cc3c(cc2c1=O)OCO3)N1CCN(Cc2ccccc2)CC1 the results were BoNT A protease -0.6, Autofluor counter 4278, BoNT F protease -8.0 and Anthrax LF inh2 -2.6.
Screening COc1ccc([N+](=O)[O-])cc1NCC(=O)Nc1cc(S(=O)(=O)N2CCCCC2)ccc1C returned BoNT A protease -0.8, Autofluor counter 3704, BoNT F protease -9.6 and Anthrax LF inh2 1.5.
`COc1ccc(C(=O)c2ccc(Br)cc2)cc1` gave BoNT A protease 1.5, Autofluor counter 20227*, BoNT F protease 1.9 and Anthrax LF inh2 0.3.

Source: PubChem (NMMLSC)
